Reference: the supplement of paper PMC10382584, “Macrocyclization of linear molecules by deep learning to facilitate macrocyclic drug candidates discovery” (Nature Communications, 2023)

compound: Cc1cnc(Nc2ccc(OCCN3CCCC3)cc2)nc1Nc1cccc(S(=O)(=O)NC(C)(C)C)c1 [Fedratinib]; test: percent of DMSO control binding (KINOMEscan); higher = weaker binding / less inhibition; extreme values may be limits of the assay; conditions: concentration: 100 nM

Sequence of UniProt P00533 (P00533 whole entry S752-I759del, looked up): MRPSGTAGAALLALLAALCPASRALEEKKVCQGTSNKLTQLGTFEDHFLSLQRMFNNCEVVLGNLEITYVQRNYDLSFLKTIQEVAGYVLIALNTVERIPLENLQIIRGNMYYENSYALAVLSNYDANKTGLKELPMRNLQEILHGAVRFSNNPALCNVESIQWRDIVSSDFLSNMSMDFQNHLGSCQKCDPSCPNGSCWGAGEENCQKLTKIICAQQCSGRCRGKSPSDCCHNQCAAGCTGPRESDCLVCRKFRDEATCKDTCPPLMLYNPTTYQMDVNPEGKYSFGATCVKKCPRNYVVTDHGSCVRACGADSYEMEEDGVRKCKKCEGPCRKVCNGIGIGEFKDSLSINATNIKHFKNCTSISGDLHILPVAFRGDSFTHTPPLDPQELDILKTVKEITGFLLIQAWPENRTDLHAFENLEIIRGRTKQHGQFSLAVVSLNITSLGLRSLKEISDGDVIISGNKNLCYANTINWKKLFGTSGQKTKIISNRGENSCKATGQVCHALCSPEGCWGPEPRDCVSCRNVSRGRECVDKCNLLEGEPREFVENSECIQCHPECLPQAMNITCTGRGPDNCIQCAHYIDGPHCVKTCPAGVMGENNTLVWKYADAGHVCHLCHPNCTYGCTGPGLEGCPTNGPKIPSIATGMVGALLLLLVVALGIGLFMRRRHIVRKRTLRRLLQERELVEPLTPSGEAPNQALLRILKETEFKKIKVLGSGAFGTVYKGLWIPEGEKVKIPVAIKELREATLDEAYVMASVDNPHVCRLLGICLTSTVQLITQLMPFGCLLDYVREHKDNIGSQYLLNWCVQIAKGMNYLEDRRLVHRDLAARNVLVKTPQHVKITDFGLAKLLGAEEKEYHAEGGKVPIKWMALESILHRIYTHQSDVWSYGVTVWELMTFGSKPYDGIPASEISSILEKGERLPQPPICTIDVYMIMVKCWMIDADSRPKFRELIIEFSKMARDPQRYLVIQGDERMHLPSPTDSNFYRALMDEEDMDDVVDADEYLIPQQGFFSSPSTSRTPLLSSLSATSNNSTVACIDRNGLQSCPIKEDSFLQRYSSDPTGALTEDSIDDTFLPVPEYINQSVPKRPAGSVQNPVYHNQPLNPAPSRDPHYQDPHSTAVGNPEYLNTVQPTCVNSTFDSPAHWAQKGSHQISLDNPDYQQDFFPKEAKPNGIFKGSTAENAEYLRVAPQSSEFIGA
Sequence of UniProt Q9H3Y6 (Q9H3Y6 whole entry): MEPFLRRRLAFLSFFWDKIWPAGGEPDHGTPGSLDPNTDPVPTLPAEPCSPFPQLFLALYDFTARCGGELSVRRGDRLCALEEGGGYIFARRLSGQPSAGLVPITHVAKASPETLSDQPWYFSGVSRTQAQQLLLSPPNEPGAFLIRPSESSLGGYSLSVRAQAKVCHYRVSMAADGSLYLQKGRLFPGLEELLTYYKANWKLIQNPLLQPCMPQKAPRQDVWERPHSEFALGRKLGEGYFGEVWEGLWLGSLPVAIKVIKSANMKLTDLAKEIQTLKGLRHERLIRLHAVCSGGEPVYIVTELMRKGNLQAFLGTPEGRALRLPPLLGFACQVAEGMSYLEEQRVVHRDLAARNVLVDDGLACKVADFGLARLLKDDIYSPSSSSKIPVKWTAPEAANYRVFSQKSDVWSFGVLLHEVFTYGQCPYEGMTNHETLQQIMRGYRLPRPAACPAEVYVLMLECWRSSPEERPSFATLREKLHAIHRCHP
Sequence of UniProt O76039 (O76039 whole entry): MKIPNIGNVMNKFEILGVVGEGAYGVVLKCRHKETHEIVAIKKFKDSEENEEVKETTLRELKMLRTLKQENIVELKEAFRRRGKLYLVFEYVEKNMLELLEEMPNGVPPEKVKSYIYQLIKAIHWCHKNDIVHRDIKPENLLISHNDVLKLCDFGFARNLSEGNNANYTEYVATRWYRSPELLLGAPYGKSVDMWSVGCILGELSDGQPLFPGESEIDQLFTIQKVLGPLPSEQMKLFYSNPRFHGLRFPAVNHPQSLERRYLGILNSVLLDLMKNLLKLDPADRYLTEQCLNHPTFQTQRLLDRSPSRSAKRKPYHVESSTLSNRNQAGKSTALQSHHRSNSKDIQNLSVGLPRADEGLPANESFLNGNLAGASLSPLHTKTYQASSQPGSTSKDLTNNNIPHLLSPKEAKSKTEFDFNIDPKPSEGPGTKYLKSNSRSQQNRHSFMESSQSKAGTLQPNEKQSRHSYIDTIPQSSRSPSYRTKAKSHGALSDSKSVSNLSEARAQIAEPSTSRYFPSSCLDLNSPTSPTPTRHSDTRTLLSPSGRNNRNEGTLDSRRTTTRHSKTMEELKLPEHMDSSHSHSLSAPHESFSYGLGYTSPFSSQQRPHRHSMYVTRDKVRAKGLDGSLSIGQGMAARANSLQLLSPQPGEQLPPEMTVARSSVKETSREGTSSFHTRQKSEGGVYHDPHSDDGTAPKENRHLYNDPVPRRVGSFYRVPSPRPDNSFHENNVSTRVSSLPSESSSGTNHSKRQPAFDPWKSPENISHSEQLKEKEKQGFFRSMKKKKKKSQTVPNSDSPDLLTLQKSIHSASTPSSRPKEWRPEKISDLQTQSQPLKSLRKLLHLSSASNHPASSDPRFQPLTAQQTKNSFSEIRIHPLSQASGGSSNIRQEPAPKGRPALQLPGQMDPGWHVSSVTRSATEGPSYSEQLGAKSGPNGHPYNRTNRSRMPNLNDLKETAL
Sequence of UniProt Q6P3R8 (Q6P3R8 whole entry): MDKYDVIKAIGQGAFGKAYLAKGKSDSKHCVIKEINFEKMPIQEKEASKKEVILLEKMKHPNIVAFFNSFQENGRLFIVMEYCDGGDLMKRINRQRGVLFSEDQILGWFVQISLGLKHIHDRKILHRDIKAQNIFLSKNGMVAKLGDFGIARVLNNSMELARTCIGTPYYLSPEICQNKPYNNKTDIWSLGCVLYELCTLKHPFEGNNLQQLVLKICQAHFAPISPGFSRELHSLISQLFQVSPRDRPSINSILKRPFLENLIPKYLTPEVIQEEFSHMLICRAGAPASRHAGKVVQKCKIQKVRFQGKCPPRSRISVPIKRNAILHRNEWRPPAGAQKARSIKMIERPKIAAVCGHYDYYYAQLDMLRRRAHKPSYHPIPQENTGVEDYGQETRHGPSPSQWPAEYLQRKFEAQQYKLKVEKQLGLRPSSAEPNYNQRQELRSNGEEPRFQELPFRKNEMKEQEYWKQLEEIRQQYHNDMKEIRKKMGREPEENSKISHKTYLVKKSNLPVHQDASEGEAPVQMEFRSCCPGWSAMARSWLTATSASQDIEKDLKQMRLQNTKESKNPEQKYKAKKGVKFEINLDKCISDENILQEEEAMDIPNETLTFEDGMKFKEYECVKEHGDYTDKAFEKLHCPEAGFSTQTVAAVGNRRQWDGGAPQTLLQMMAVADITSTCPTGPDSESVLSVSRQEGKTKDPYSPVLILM
Sequence of UniProt Q9NSY1 (Q9NSY1 whole entry, looked up): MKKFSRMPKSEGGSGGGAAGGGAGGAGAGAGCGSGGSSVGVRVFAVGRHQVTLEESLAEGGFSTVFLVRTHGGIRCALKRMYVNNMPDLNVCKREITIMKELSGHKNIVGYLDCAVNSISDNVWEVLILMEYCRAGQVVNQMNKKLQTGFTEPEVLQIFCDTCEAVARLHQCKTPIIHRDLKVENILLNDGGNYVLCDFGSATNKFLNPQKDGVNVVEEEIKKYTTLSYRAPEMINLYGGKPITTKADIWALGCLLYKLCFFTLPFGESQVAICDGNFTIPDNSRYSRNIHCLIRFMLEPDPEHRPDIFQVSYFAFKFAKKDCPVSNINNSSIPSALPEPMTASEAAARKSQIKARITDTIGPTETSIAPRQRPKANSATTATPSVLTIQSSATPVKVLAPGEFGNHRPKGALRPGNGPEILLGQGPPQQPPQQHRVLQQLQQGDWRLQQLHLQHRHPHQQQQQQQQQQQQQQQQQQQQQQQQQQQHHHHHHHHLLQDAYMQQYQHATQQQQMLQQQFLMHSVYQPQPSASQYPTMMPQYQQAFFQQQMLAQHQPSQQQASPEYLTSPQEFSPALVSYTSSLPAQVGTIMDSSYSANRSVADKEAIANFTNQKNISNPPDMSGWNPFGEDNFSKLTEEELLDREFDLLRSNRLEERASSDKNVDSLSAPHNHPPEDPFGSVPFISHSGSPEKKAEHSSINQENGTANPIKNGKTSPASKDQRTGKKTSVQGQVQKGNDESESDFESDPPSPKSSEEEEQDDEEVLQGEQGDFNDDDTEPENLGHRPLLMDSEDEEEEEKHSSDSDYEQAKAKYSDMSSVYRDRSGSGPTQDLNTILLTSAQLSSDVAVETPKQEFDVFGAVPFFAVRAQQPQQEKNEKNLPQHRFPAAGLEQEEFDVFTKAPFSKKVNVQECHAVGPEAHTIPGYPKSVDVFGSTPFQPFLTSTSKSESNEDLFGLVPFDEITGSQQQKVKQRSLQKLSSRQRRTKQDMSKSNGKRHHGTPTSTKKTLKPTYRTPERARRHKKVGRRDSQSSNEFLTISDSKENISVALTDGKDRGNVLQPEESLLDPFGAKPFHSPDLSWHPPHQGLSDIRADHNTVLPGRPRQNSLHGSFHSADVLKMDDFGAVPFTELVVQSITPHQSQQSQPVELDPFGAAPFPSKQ
Sequence of UniProt Q16539 (Q16539 whole entry): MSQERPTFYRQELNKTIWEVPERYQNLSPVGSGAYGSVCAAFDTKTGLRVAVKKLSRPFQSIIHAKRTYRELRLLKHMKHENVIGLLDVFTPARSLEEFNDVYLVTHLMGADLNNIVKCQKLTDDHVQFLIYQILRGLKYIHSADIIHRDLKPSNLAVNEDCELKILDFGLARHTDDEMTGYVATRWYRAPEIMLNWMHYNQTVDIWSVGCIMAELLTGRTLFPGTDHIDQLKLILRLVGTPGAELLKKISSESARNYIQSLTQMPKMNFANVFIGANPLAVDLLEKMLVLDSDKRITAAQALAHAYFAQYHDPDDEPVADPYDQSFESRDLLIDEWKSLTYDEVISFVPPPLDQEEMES

Target	percent of DMSO control binding [%]
BIKE (UniProt Q9NSY1)	7.4
MLK3 (UniProt Q16584)	100
CDKL5 (UniProt O76039)	91
EGFR(S752-I759del) (UniProt P00533)	88
WEE2 (UniProt P0C1S8)	100
p38-alpha (UniProt Q16539)	78
RSK3(Kin.Dom.1-N-terminal)	100
ERBB4 (UniProt Q15303)	100
PRKD3 (UniProt O94806)	100
MET(M1250T) (UniProt P08581)	94
MLK1 (UniProt P80192)	96
SRMS (UniProt Q9H3Y6)	70
MAP3K3 (UniProt Q99759)	78
MET(Y1235D) (UniProt P08581)	100
BMPR2 (UniProt Q13873)	68
PFPK5(P.falciparum)	100
SGK3 (UniProt Q96BR1)	91
RPS6KA5(Kin.Dom.1-N-terminal) (UniProt O75582)	100
LRRK2(G2019S) (UniProt Q5S007)	76
BRAF(V600E)	95
PIKFYVE (UniProt Q9Y2I7)	83
CDK9 (UniProt P50750)	97
ZAK (UniProt Q9NYL2)	81
JAK1(JH2domain-pseudokinase) (UniProt P23458)	80
NEK5 (UniProt Q6P3R8)	94
IKK-epsilon (UniProt Q14164)	57
ALK(L1196M) (UniProt Q9UM73)	67
DDR1 (UniProt Q08345)	100
